Source: PubChem BioAssay
In the library only some 7.4% were active in any assay of this set; here they are far more common.
NPC1 prom act: activators of NPC1 promoter. Huh7 NPC1 promoter luciferase reporter, 24 h. Potency, µM (series often up to 9.22 µM), for inactives: at the highest dose activation, most hits filed as activators. hit rate 2.4% among 320,000; further: % of control where 0% means no effect; nearly all actives have a fitted effect of over 60% in size
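NPC1 promoter–luciferase Huh7 cells; 24 h compound; luminescence.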
ELG1 genotox: induces genotoxicity in HEK293T cells with luciferase-tagged ELG1; hit rate 1.3% among 330,000; AID 504466; Potency, µM (highest dose often 46 µM), inactives show at the top dose activity change, positive = activation, actives largely listed as activators; HEK293T ELG1-luciferase reporter, luminescence, 16 h; further: % of control where 0% means no effect; nearly all actives have a fitted effect of over 60% in size
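Genotoxicity was scored as increased ELG1-luciferase reporter signal, measured by ONE-Glo luminescence (30 min, room temperature). Compound or vehicle exposure of the HEK293T reporter cells lasted 16 hr at 37°C.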
FLuc counter: firefly luciferase modulation, counter-screen for miR-21 project; P08659; purified FLuc, Km substrates, luminescence inhibition; Potency, µM (titrated, usually from 57.5 µM), without a hit: top-dose activity change, negative = inhibition, usual class: inhibitors; hit rate 6.9% among 360,000;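 further: plate controls were vehicle for no effect and reference inhibitor for full effect; nearly all actives have a fitted effect of over 55% in size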
Target sequence (P08659 whole entry, looked up): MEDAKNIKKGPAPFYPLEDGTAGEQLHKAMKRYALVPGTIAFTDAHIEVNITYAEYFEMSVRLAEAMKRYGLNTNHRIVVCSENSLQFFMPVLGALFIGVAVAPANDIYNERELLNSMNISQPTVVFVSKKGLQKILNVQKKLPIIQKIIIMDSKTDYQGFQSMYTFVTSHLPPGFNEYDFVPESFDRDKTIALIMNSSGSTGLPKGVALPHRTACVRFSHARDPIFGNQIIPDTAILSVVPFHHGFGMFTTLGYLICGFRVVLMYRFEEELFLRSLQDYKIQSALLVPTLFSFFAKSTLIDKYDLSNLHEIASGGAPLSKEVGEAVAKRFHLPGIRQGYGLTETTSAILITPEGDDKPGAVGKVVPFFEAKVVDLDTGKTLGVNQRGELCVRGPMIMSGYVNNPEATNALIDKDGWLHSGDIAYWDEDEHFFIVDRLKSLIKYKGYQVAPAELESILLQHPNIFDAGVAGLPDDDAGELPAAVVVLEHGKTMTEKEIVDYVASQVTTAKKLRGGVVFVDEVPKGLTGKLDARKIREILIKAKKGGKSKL
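Biochemical qHTS of compounds, final roughly 60 µM downward over six points, against 10 nM purified firefly luciferase using Km concentrations of substrates (10 uM D-luciferin, 10 uM ATP) in Tris acetate pH 7.5 buffer; luminescence output.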
Rab9 prom act: activators of Rab9 promoter. Huh7 Rab9 promoter-luciferase reporter, luminescence, 24 h. Potency, µM (series often up to 9.22 µM), for inactives: at the highest dose activation, negative = inhibition, actives largely listed as activators. hit rate 2.8% among 320,000; further: % of control where 0% means no effect; nearly all actives have a fitted effect of over 60% in size
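Cell-based reporter: Huh7 stable for Rab9 promoter-driven luciferase, plated in reduced-serum medium with 10% FBS at 1500 cells/well, compound-treated 24 h at 37 °C, luminescence read after 10 min reagent.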
Luc counter: counter-screen: inhibitors of Kinase-Glo firefly luciferase | hit rate 0.28% among 200,000 | Potency, µM (highest dose often 38.3 µM), for inactives: at the top dose activity change, negative = inhibition, usual class: inhibitors | AID 1379 | Kinase-Glo luciferase, ATP luminescence, 8 min; further: on the % scale 0 is the no-effect control and ±100 the full control effect; nearly all actives have a fitted effect of over 60% in size
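Luminescence was the read-out, taken after 8-minute incubation at ambient temperature. Luciferase turned over luciferin with 10 uM ATP in imidazole pH 7.2 buffer containing KCl, MgCl2, Tween 20 and BSA.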
SMN2 splice enh: enhancers of SMN2 splice variant expression. HEK293 SMN2-luciferase splicing reporter, luminescence, 30-36 h. Potency, µM (highest dose often 46.1 µM), for the others: at the top dose activity change, positive = activation, usual class: activators. hit rate 2.8% among 210,000; further: % of control where 0% means no effect; nearly all actives have a fitted effect of over 55% in size
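qHTS luciferase splicing reporter: luminescence rises when SMN2 exon 7 is included in transfected HEK293 cells. Compound exposure lasted 30-36 h at 37C, with 4.5 mM final sodium butyrate as control, followed by a ONE-Glo read.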
Active calls of the source: *; ? = inconclusive; · = no result given; [ ] = another dose, or the depositor's remark. The call rests on the fitted dose curve; in most records, active means well fitted curve in the direction sought with a large enough effect; inconclusive means small, poorly fitted or top-dose-only effect, or another doubt; inactive means no such curve, though single readings can be large; an effect the other way counts as inactive or inconclusive. Potency means the concentration at half of the fitted maximal effect.

SMILES | NPC1 prom act | ELG1 genotox | FLuc counter | Rab9 prom act | Luc counter | SMN2 splice enh
O=C(Nc1ccc2oc(-c3ccncc3)nc2c1)c1ccccc1 | -3.9% | 2.1% | -0.3% | -1.6% | -2.7% | -16.3%
CSc1ccc(C=O)cc1 | -2.8% | -0.5% | 0.9% | 7.2% | · | 0.3%
COc1ccc(/C=C/C(=O)NC(=S)Nc2cc([N+](=O)[O-])ccc2O)cc1OC | -0.6% | 1.6% | 7.57µM* | 0.7% | -1.6% | 2.7%
COc1ccccc1/C=C(\C#N)c1nc(-c2cc3ccccc3oc2=O)cs1 | · | · | -3.5% | · | · | 13.5%
Cc1ccc(C(=O)CNc2ccc(C)cc2C)cc1 | -2.0% | 3.4% | 13.5µM* | 1.7% | · | ·
COc1ccc(-c2cc(C(F)(F)F)nc(SCC(=O)NCc3ccc(Cl)cc3)n2)cc1 | · | · | -3.9% | · | · | -5.5%
Cc1cccc(-c2nnn3c2nc(NCCc2ccc(S(N)(=O)=O)cc2)c2cc(Cl)ccc23)c1 | · | · | -1.6% | · | · | 3.9%
Cc1c(C(=O)NCc2ccccn2)oc2ccccc12 | ? | 14.6µM* | ? | ? | -2.7% | ?
Cc1ccc(/C=C/C(=O)Nc2ccc(S(=O)(=O)Nc3cc(C)nc(C)n3)cc2)cc1 | 2.6% | 0.9% | 10.7µM* | -0.8% | · | ·
CC1(C)C[C@@H]2C[C@@](C)(CN2C(=O)c2cc(COc3cccc(C(F)(F)F)c3)on2)C1 | -3.7% | -4.4% | 3.5% | 0.9% | · | ·
Oc1cccc(/C=N/Nc2cc(N3CCCC3)nc(N3CCCC3)n2)c1 | -0.7% | -7.5% | 13.5µM* | -0.1% | -1.4% | -18.2%
Clc1ccc(/C=N/NC2=Nc3cccc4cccc2c34)cc1 | 0.631µM* | ? | 1.69µM* | 0.631µM* | 0.0% | 11.2µM*
Cc1ccc(NC(=O)Cn2c(=O)n(Cc3ccccc3)c(=O)c3sc4ccccc4c32)cc1 | · | · | -2.4% | · | · | 5.8%
O=C(COc1ccc(N2C(=O)c3ccccc3C2=O)cc1)c1ccccc1 | 0.4% | 0.2% | -11.1% | -1.7% | 0.0% | 4.4%
N#C/C(=C\c1ccc(Cl)cc1)c1nc2ccccc2[nH]1 | · | · | -18.3% | · | · | 7.4%
C=C(C)C(=O)/C=C/c1ccc(C(F)(F)F)cc1 | · | · | · | · | -0.2% | -3.1%
O=C(c1ccccc1)N1CCc2cc(CNS(=O)(=O)c3ccc(Cl)s3)ccc21 | · | · | 0.0% | · | · | ·
CC(=O)c1ccc(NC(=O)c2onc(C)c2Cl)cc1 | 1.41µM* | ? | ? | 0.631µM* | · | ·
O=C(Nc1nnc(C23CC4CC(CC(C4)C2)C3)s1)c1ccco1 | 1.78µM* | 1.16µM* | 2.13µM* | 1.78µM* | -0.9% | 16.2%
CCCn1cnc2cc(NCc3cccc(OC)c3)ccc21 | ? | 15.9% | 16.9µM* | ? | -2.0% | 12.6µM*
COc1ccc(/C=C/C(=O)Nc2ccccc2C(=O)NCC(c2ccc(OC)cc2)N(C)C)cc1 (configuration not stated) | 17.4% | 6.4% | 10.7µM* | 20.6% | · | ·
COc1ccc(/C=N/NC(=O)c2ccc3nc[nH]c3c2)cc1 | -3.0% | 5.5% | 21.3µM* | 4.0% | · | ·
O=C(CN1C(=O)S/C(=C\C=C\c2ccccc2)C1=O)NC1CCS(=O)(=O)C1 (configuration not stated) | 2.51µM* | 7.2%[9.26 µM] | 5.36µM* | 2.82µM* | · | ·
CNC(=S)NNC(=O)c1sc(-c2cc(C)on2)nc1C | -4.2% | 0.8% | 16.9µM* | -1.2% | · | ·
Brc1ccccc1OCCCn1cnc2ccccc21 | 3.16µM* | 5.8µM* | 2.39µM* | 3.98µM* | -1.7% | ?
COc1cccc(CN2C(=O)c3ccccc3Sc3ccc(C(=O)NCc4ccccc4)cc32)c1 | · | · | -1.8% | · | · | -1.8%
C/C(=N\NC(=O)c1c[nH]c2ccccc12)c1ccc2c(c1)OCO2 | 3.4% | 8.4% | 26.9µM* | 27.6% | -1.8% | 16.7%
